D1 antagonist: antagonists of human D1 dopamine receptor; activity change, negative = inhibition, % at 10 µM; P21728; 360,000 tested, 3.2% active; HEK293 TREx D1 cells, calcium flux, dopamine EC80; stronger effect = lower value; in the data active = activity change below about -30%
Target sequence (P21728 whole entry, looked up): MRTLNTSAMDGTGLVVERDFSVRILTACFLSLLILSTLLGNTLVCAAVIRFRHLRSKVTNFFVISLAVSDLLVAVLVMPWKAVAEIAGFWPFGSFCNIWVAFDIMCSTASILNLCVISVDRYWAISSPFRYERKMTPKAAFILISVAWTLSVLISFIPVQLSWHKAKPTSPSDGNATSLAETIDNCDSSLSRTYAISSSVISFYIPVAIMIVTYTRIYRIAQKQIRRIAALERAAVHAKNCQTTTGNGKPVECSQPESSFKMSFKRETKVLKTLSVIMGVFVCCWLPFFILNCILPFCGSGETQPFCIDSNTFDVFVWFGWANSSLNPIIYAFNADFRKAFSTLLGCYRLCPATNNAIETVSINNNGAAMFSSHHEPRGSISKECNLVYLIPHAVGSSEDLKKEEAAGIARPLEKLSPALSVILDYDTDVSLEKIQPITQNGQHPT
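After overnight tetracycline induction at 30 C, force-coupled D1 HEK293 cells took up a no-wash calcium dye at room temperature. Compounds were added and monitored 180 s, and the response to EC80 dopamine was then recorded.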
Epigenetic derep: regulators of epigenetic silencing causing reporter derepression in mouse cells; 280,000 tested, 0.2% active; Potency, µM (top dose mostly 53.9 µM), usual class: activators; murine LDR cells, GFP reporter derepression, 30 h; active = well fitted activation curve with a large enough effect; inconclusive = small, poorly fitted or top-dose-only effect; note: nearly all actives have a fitted effect of over 60% in size
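Derepression of a silenced CMV-GFP reporter in murine LDR cells is scored by enumerating GFP-positive cells with a laser-scanning microplate cytometer after 30 hours of treatment at 37 C.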
TRHR agonist: activates the human TRH receptor. activation, % at 2 µM. AID 493084. 360,000 tested, 0.18% active. P34981. TRHR cells, calcium flux fluo-8, FDSS agonist mode
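In this calcium-flux screen, cells bearing human TRHR are dye-loaded with fluo-8, baselined for 10 cycles, then exposed to library compounds; positive kinetic calcium responses during the agonist phase mark hits, with TRH as control.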
D1 agonist: agonists of human D1 dopamine receptor; 360,000 tested, 1% active; activation, % at 2 µM; HEK293 T-REx D1 cells, calcium flux, agonist mode; P21728
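Tetracycline-induced HEK293 TREx D1 cells, force-coupled to calcium signalling, were dye-loaded with a no-wash calcium kit. Compound was pin-added after a 10 s baseline. Fluorescence was read kinetically at 1 cycle/s for 180 s, with calcium rises flagged as agonism.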
TRHR enhancer: allosterically enhances the human TRH receptor; P34981; TRHR cells, fluo-8 calcium fluorescence, EC20 TRH enhancement; enhancement, % at 2 µM; 360,000 tested, 0.66% active; in the data active = enhancement above about 30%
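Enhancer read-out: after compound pinning and an initial kinetic agonist-mode read, an EC20 of TRH (10 nM final) was injected and fluo-8 calcium signal (Ex 480/Em 530) followed at 1 s/cycle for 100 cycles in TRHR-expressing cells.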
D1 potentiator: potentiators of human D1 dopamine receptor; potentiation, % at 10 µM; 360,000 tested, 0.036% active; HEK293 TREx D1 cells, calcium flux, dopamine EC20 potentiation; in the data active = potentiation above about 30%
A number is an active result; 0 = inactive; ? = inconclusive; - = no result given; [ ] = remark or other dose. Rows were chosen to be rich in hits. Some 4.6% of all compounds tested hit in one or more screens of this group. Cut-off read from the data, not from the text of the source, unless noted: active = activation above about 30%; inactive = the rest.

SMILES | D1 antagonist | Epigenetic derep | TRHR agonist | D1 agonist | TRHR enhancer | D1 potentiator
CCCn1c(=O)c2sccc2n2c(CCCC(=O)N3CCN(c4ccccc4OC)CC3)nnc12 | 0 | 0 | 0 | 0 | 0 | 0
CCOC(=O)CN1C(=O)S/C(=C/c2ccc3c(c2)n(C)c(=O)n3C)C1=O | 0 | 0 | 0 | 0 | 0 | 0
CN1C(=S)N(c2cccnc2)C(=O)/C1=C\c1ccc(N(C)C)cc1 | 0 | 0 | 0 | 91.4 | 0 | 0
CCOC(=O)C1CCCN(C(=O)CC(C)c2ccccc2)C1 (centres undefined) | -33 | 0 | 0 | 0 | 0 | 0
NS(=O)(=O)c1cccc(NC(=O)c2cc(=O)c3ccccc3o2)c1 | 0 | - | 0 | 0 | 0 | 0
CSc1ccc(Cn2nnc(C(=O)NCc3ccccc3)c2N)cc1 | 0 | 0 | 0 | 49 | 0 | 0
COc1cccc(C(=O)Nc2ccccc2C(=O)OCc2cc(=O)n3c(C)csc3n2)c1 | 0 | 0 | 0 | 0 | 0 | 0
Cc1ccc(NS(=O)(=O)c2ccc3c(c2)CC(C)N3C(=O)C2CCC2)cc1Cl (centres undefined) | 0 | 0 | 0 | 0 | 0 | 0
CC[C@H](C)/C=C(C)/C=C/C1=CC2=CC(=O)[C@]3(C)OC(=O)[C@@H](C(C)=O)[C@@H]3C2=CO1 | 0 | 0 | 0 | 42.3 | 0 | 0
Cc1sc2nc(CSc3ccccc3)nc(N3CCN(C)CC3)c2c1C | -41.7 | 0 | 0 | 0 | 0 | 0
COc1ccc(C(=O)Nc2nc3ccc(S(C)(=O)=O)cc3s2)cc1 | -38.6 | 0 | 0 | 0 | 0 | 0
COc1ccc(-c2coc3ccc(OC4OC(COC(C)=O)C(OC(C)=O)C(OC(C)=O)C4OC(C)=O)cc3c2=O)cc1 (centres undefined) | - | 0 | - | - | - | -
CN1CCN(C(=O)c2cc(COc3ccccc3)on2)[C@@H](c2ccccc2)C1 | 0 | - | 0 | 0 | 0 | 0
CC(C)CCNC(=O)c1ccc2nc(Cc3ccccc3)oc2c1 | 0 | 0 | 0 | 0 | 0 | 0
COc1ccc(OC)c(NCc2cccn2-c2nnc(N3CCCCC3)s2)c1 | 0 | 0 | 0 | 0 | 0 | 0
CCN(CC(=O)NCc1ccc(Cl)cc1)C(=O)/C=C/c1ccccc1 | -31 | - | 0 | 0 | 0 | 0
CC(C)(C)c1ccccc1OCCCCCNCCO | 0 | 0 | 0 | 32.6 | 0 | 0
COc1ccc(Nc2cc(C)c3cc(NC(=O)c4cc(OC)cc(OC)c4)ccc3n2)cc1 | 0 | ? | 0 | 0 | 0 | 0
Cc1ccc2c(C(=O)CN3CCSCC3)c(C)[nH]c2c1 | -44.1 | 0 | 0 | 0 | 0 | 0
Cc1cccc(C(=O)Nc2nnc(S(=O)(=O)N(C)c3ccccc3C)s2)c1 | 0 | 0 | 0 | 0 | 0 | 0
CC1CCN(C(=O)CSc2nnc(CNC(=O)c3ccc(S(=O)(=O)N(C)C)cc3)o2)CC1 | -45 | - | 0 | 0 | 0 | 0
COC(=O)C/C=C\[C@H](C)[C@@H](OC)c1ccccc1Br | - | 0[10.1 µM] | - | - | - | -
CCOC(=O)c1c(/N=C/N(C)C)sc(/C=N/Nc2ccccc2)c1-c1ccccc1 | 0 | 10µM | 0 | 0 | 0 | 0
COc1ccc(CN(C(=O)c2nsc(Cl)c2Cl)C(C(=O)NC2CCCC2)c2ccc(C)cc2)cc1 (centres undefined) | 0 | 0 | 0 | 0 | 37.0 | 0
CCN1C(=O)C(CC(=O)Nc2ccc(OC)cc2)N(CCCN2CCN(c3ccc(F)cc3)CC2)C1=S (centres undefined) | -43.1 | 0 | 0 | 0 | 0 | 0
SMILES | D1 antagonist | Epigenetic derep | TRHR agonist | D1 agonist | TRHR enhancer | D1 potentiator
CCOC(=O)c1cc(C)n(CC2CCC(C(=O)Nc3cccc(C(C)=O)c3)CC2)c1C (centres undefined) | 0 | 0 | 0 | 0 | 0 | 0
CC(C)[C@@H](CC(=O)N[C@@H]1CCCC[C@H]1C(=O)N[C@H](CC(=O)N[C@@H](CCC(=O)O)CC(=O)O)Cc1c[nH]c2ccccc12)NC(=O)C[C@H](Cc1ccccc1)NC(=O)[C@@H]1CCCC[C@H]1N | - | 0 | - | - | - | -
Cc1ccc2occ(CC(=O)N(Cc3ccc(Cl)cc3)C3CCS(=O)(=O)C3)c2c1 (centres undefined) | 0 | 0 | 0 | 0 | 0 | 0
CCc1ccc(NC(=O)c2cc3c(COC(C)=O)cnc(C)c3oc2=O)cc1 | 0 | 0 | 0 | 0 | 0 | 0
O=C(NC1CCCCC1)C(c1ccccc1)N(Cc1ccco1)C(=O)Cn1cnc2ccccc21 (centres undefined) | -44 | 0 | 0 | 0 | 0 | 0
COc1ccc(C(=O)OCc2cc(=O)n3nc(C4CC4)sc3n2)cc1OC | 0 | 0 | 0 | 0 | 0 | 0
Cc1nc2ccccc2c(N)c1C(=O)/C=C/c1ccccc1 | -31.5 | - | 0 | 0 | 0 | 0
COc1ccccc1Nc1nc2c(S(=O)(=O)c3ccc(C(C)C)cc3)nnn2c2ccsc12 | 0 | ? | 0 | 0 | 37.1 | 0
O=C(NCc1ccc(F)cc1)C1CCN(C(=O)NCc2ccccc2)CC1 | 0 | 0 | 0 | 0 | 0 | 0
CC1CC(C)CN(CCOCCSc2ccccc2)C1 (centres undefined) | -38 | 0 | 0 | 0 | 0 | 0
CCOC(=O)Cn1c(=O)oc2cc(S(=O)(=O)N3CCN(c4ccccc4OC)CC3)ccc21 | 0 | 0 | 0 | 0 | 0 | 0
CCn1ncc([C@@H]2C[C@H]3CN(Cc4cccc(Cl)c4)C(=O)[C@]34CCCN24)c1C | 0 | 0 | 0 | 0 | 0 | 0
CSc1ccc(NC(=O)NCCCN2CCN(c3ccccc3F)CC2)cc1 | -73 | 0 | 0 | 37 | 0 | 0
COc1ccc(/C=C/C(=O)OCC(=O)Nc2cc(C(N)=O)cc(C(N)=O)c2)cc1 | 0 | 0 | 0 | 0 | 0 | 0
O=C(NC(NNc1ccc([N+](=O)[O-])cc1)(C(F)(F)F)C(F)(F)F)c1ccccc1Cl | -37.6 | 0 | 0 | 0 | 0 | 0
COCCNC(=O)CSc1nnc(-c2ccc(OC)c(OC)c2)c(-c2ccc(OC)c(OC)c2)n1 | 0 | 0 | 0 | 0 | 0 | 0
Cc1ccc(N(C)C(=O)Cn2cc(S(=O)(=O)N3CCCC3)c(S(=O)(=O)N3CCCC3)c2)cc1 | 0 | 0 | 0 | 0 | 0 | 0
COc1ccc(C2=NC(C)(C)N(CC(=O)Nc3cccc(C)c3)C2=O)cc1 | 0 | 0 | 0 | 0 | 0 | 0
CCOC(=O)Cn1c(=O)n(C2CCCCC2)c2nc(-c3ccc(C(C)C)cc3)nc(C(N)=O)c21 | -51 | 0 | 0 | 0 | 0 | 0
Cc1cc2c(s1)c1cnn(Cc3cccc(F)c3)c(=O)c1n2C | 0 | - | 0 | 0 | 0 | 0
CC(=O)Nc1ccc(S(=O)(=O)Nc2cccc(-c3ccc(N4CCC(C)CC4)nn3)c2)cc1 | 0 | 0 | 0 | 0 | 0 | 0
COc1ccccc1CNC(=O)C1CCN(C(=O)N(C)C)CC1 | -38.1 | 0 | 0 | 0 | 0 | 0
Cc1ccc2oc(-c3cc(NC(=O)c4ccco4)ccc3Cl)nc2c1 | -39.4 | 0 | 0 | 0 | 0 | 0
CC(C)NS(=O)(=O)c1ccc2nc(NC(=O)c3cncc(Br)c3)sc2c1 | -52.2 | 0 | 0 | 0 | 0 | 0
Cc1ccsc1CN(C(=O)c1oc2cc(Br)ccc2c1C)C1CCS(=O)(=O)C1 (centres undefined) | 0 | 0 | 0 | 0 | 0 | 0
Cc1ccc(C(=O)O)cc1NC1(c2ccccc2)C(=O)c2ccccc2C1=O | 0 | 0 | 0 | 0 | 0 | 0
CCCOc1ccc(C2C(=O)N(C3CCCCCC3)CC(=O)N2CCC)cc1OC (centres undefined) | 0 | 0 | 0 | 0 | 0 | 0
